# Rows were chosen to be rich in hits. Some 1.4% of all compounds tested hit in one or more screens of this group.
# EBV gp42 inh – EBV gp42 inhibition. inhibition, % (tested at 21.74 µM). Q1HVG2. Fluorescence polarization binding assay, mP read-out. 0.42% of 220,000 active; in the data active = inhibition above about 50%
# Target sequence (Q1HVG2 whole entry, looked up): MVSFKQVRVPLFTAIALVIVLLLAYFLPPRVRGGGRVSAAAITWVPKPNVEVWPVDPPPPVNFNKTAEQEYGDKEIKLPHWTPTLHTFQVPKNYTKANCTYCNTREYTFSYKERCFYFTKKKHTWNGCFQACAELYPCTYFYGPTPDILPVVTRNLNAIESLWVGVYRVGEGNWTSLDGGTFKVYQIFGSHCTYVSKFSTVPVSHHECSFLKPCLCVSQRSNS
# BCLXL inh – Bcl-xL (human) inhibition; Q07817; GST-Bcl-xL / FITC-Bim BH3 peptide fluorescence polarization; inhibition, % at 10.9 µM; 0.7% of 320,000 active;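 active = inhibition above the mean of all tested compounds plus 3 SD, cutoff set per campaign, cut at about 30% in these data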;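 also: 0% = DMSO wells and 100% = unlabeled Bim-BH3 peptide competitor; inhibitors lower millipolarization by displacing the labeled peptide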
# Target sequence (Q07817 whole entry, looked up): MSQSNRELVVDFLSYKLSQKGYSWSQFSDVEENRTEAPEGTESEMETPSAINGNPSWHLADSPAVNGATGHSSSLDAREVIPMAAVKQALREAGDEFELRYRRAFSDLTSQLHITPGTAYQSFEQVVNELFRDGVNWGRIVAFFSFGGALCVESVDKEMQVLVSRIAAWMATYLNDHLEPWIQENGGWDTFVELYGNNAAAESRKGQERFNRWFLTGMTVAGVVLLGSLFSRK
# GLD-1 TGE inh – GLD-1-TGE RNA interaction inhibition (C. elegans) | Q17339 | purified GLD-1 + fluorescein TGE RNA, fluorescence polarization | inhibition, % at 5.96 µM | 0.44% of 320,000 active;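 active = percent inhibition above a per-plate cutoff, the plate mean of test compounds plus 3 SD, cut at about 30% in these data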;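 also: 0% = DMSO wells with GLD-1 and probe and 100% = wells lacking GLD-1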
# MCL1 BIM primary – disrupts human MCL1 binding to BIM-BH3 peptide | inhibition, % at 10.9 µM | 0.68% of 320,000 active | AID 2057 | Q07820 | GST-MCL1 / FITC-Bim-BH3 fluorescence polarization;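 active = inhibition above the mean inhibition of all tested compounds plus 3 SD, set per campaign, cut at about 40% in these data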;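 also: 0% = DMSO wells and 100% = unlabeled Bim-BH3 peptide control; higher means more loss of mP so more displacement of Bim peptide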
# MEX-5 binding – C. elegans MEX-5 TCR-2 RNA binding activity; Q9XUB2; MEX-5/FITC-TCR2 RNA binding, fluorescence polarization; stronger effect = lower value; activity score (negative = inhibition of binding), % at 10 µM; 0.38% of 300,000 active;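 active = inhibition past about -25% in most replicates, and total fluorescence under double the plate's negative control median, limit read from the data; inconclusive = replicates evenly split on the limit, or fluorescence at least double controls; inactive = too little inhibition in most replicates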;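 also: 0% = DMSO and -100% = 5 µM competing unlabeled TCR2 RNA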
# eLon inh – E. coli protease La inhibition; P0A9M0; purified E. coli Lon protease, fluorescence polarization; inhibition, % at 7.94 µM; 0.42% of 360,000 active; AID 602123; in the data active = inhibition above about 13%, passing the limit was not always enough;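 also: 0% = enzyme with probe and DMSO and 100% = no enzyme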
# BCLXL inh confirm – counter-screen for MCL1 inhibitors: confirmation of human Bcl-xL inhibitors; 54% of 1,700 active; shares compounds with MCL1 BIM primary; inhibition, % at 10.9 µM; AID 2166; GST-Bcl-xL / FITC-Bim BH3 peptide FP binding;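 active = inhibition above a cutoff equal to the mean inhibition of all tested compounds plus 3 SD, cut at about 30% in these data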;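 also: 0% = DMSO wells and 100% = unlabeled Bim BH3 control peptide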
# MCL1 inh confirm – confirmation of human MCL1 and BIM-BH3 interaction inhibitors; shares compounds with MCL1 BIM primary; GST-MCL1 / FITC-Bim-BH3 fluorescence polarization; inhibition, % at 10.9 µM; 61% of 1,700 active;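 active = inhibition above the average of all tested compounds plus 3 SD, cut at about 40% in these data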;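 also: 0% = DMSO wells and 100% = unlabeled Bim-BH3 control peptide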
# * marks the source's active call; other numbers are inactive results; u = inconclusive; x = not tested or not shown; + = active, no number.
SMILES,EBV gp42 inh,BCLXL inh,GLD-1 TGE inh,MCL1 BIM primary,MEX-5 binding,eLon inh,BCLXL inh confirm,MCL1 inh confirm
COc1ccc(-n2nc3c(c2NC(=O)COc2ccccc2OC)CS(=O)(=O)C3)cc1,x,x,x,x,x,-9.2,x,x
O/C=c1\ccc2cccc3nc(C(F)(F)F)nc1c23,x,85.8*,37.3*,94.1*,u,-88.0,118.4*,132.6*
CC(=O)Oc1ccc2c(c1)Oc1cc(OC(C)=O)ccc1C21OC(=O)c2ccccc21,94.8*,180.9*,142.1*,+,x,x,153.9*,186.1*
Cc1cc(C)c2c(n1)SCC(=O)N2CC(=O)Nc1cc(F)ccc1F,x,-0.5,3.7,1.4,0.6,-3.2,x,x
CCC(=O)Oc1ccc2c(c1)O/C(=C\c1ccco1)C2=O,31.9,111.5*,89.0*,117.9*,-19.3,30.4,46.8*,76.1*
COc1cc(/C=C(\C#N)C(=O)Nc2ccc3c(c2)OCCO3)ccc1O,-45.6,-15.1,-23.9,-17.8,4.8,-87.0,x,x
CCOC(=O)C1=CN(Cc2ccco2)S(=O)(=O)NC1c1cccc(OC)c1 (centres undefined),x,x,x,x,x,6.2,x,x
COc1cc2c(ccc3cc(OC)c(OC)c(O)c32)cc1O,30.9,20.7,4.5,78.2*,4.1,-2.6,29.2,82.3*
CCN(CC(=O)Nc1c(F)cccc1F)C(=O)CCSc1ccc(F)cc1,x,6.5,6.7,0.4,2.3,-2.6,x,x
COc1cc(/C=C/C(=O)CC(=O)/C=C/c2ccc(O)c(OC)c2)ccc1O,10.4,17.7,-107.9,57.4*,3.3,-409.2,4.6,-24.1
Cc1cc(C)n2nc(CNS(=O)(=O)c3ccc(C(C)(C)C)cc3)nc2n1,x,x,x,x,x,-4.1,x,x
CC(=O)OCCCNc1cc(SCc2ccco2)c2nonc2c1[N+](=O)[O-],-3.7,22.1,-0.6,44.5*,-3.7,8.0,28.7,45.8*
CCOc1ccccc1-n1c(SCC(=O)Nc2ccccc2C(=O)O)nc2ccccc2c1=O,x,2.7,3.2,4.8,4.6,1.4,x,x
N#Cc1cc2c(=O)n3ccccc3nc2n(Cc2ccco2)c1=NC(=O)c1ccco1,-18.8,54.4*,23.4,75.2*,-16.8,4.8,14.5,12.2
Cc1cc(-c2nc3c4c5c(sc4[nH]c(=O)n3n2)CCC5)c(C)o1,60.0*,25.2,-2.3,75.6*,-10.7,-5.1,28.2,70.3*
NC(=S)n1[nH]c(-c2ccc([N+](=O)[O-])cc2)c(N=Nc2ccc(O)cc2)c1=O,19.2,10.1,-2.9,9.1,-3.2,-3.5,x,x
CC(C)c1ccc(C2C3CSCC=C3C(C#N)=C(N)C2(C#N)C#N)cc1 (centres undefined),-27.2,0.0,3.7,-12.8,2.6,x,x,x
Cc1ccc([C@@H]2CC(=O)[C@@H]3CN(S(=O)(=O)c4ccc(C)cc4)[C@H](c4ccccc4)C[C@@H]3N2S(=O)(=O)c2ccc(Cl)cc2)cc1,x,x,x,x,x,-10.7,x,x
COc1cc(SSc2cc(OC)cc([N+](=O)[O-])c2N)c(N)c([N+](=O)[O-])c1,-28.3,26.3,6.8,54.8*,0.2,4.3,30.6*,52.9*
COC(=O)/C=C1/C(=O)N/C(=N\c2nc(C)cc(C)n2)N1c1ccc(OC)cc1,-2.7,7.3,5.4,8.7,-2.1,4.3,x,x
CC(C)(C)C(=O)N1CCN(c2ccc3c(c2)C2CC3CCN2C(=O)OCc2ccccc2)CC1 (centres undefined),x,x,x,x,x,-11.6,x,x
O=C(NCC1CCCO1)c1cc(-c2ccco2)nc2ccccc12 (centres undefined),-4.2,54.7*,39.2*,66.6*,16.0,11.8,11.8,24.2
O=C1/C(=C/c2ccco2)Oc2c1ccc(O)c2CN1CCCCC1,51.0*,78.7*,33.9*,127.8*,u,-14.6,131.6*,148.5*
CC(=O)C(Sc1ncnc2sc3c(c12)CCCC3)C(C)=O,-12.5,3.9,-1.2,7.7,0.0,2.8,x,x
O=C(CSc1ccc(Cl)cc1)c1ccco1,15.1,17.4,1.2,63.5*,-2.7,-12.8,23.2,75.2*
SMILES,EBV gp42 inh,BCLXL inh,GLD-1 TGE inh,MCL1 BIM primary,MEX-5 binding,eLon inh,BCLXL inh confirm,MCL1 inh confirm
O=C1c2ccccc2C(=O)c2[nH]cnc21,-4.9,x,x,x,u,2.5,x,x
COc1nc(C)cc(C)c1S(=O)(=O)c1ccc(Cl)cc1,x,-4.3,-1.0,-10.8,-1.6,1.0,x,x
CCOC(=O)c1c(/N=C/c2cccc([N+](=O)[O-])c2O)sc(C)c1C,2.0,44.7*,21.4,55.0*,-5.8,0.4,16.5,22.3
COc1cc(O)c(C(C)=O)c(CC(=O)O)c1,-1.5,12.9,12.9,40.9*,-9.7,6.8,20.2,34.5
CC(=O)[C@]1(O)Cc2c(O)c3c(c(O)c2[C@@H](O[C@H]2C[C@H](N)[C@H](O)[C@H](C)O2)C1)C(=O)c1ccccc1C3=O,x,+,+,+,u,x,+,+
CC(=O)c1c(C(C)=O)c(C)n(-c2ccc(C(=O)O)cc2)c1C,-12.6,4.1,-0.2,6.3,0.1,-0.9,x,x
CC(=O)Nc1ccc2c(O)cc(S(=O)(=O)O)cc2c1,x,x,x,x,x,-23.6,x,x
O=C(COC(=O)c1cc([N+](=O)[O-])ccc1N1CCOCC1)Nc1ncc(Cl)cc1Cl,x,15.9,8.0,19.2,0.8,3.8,x,x
CCOC(=O)CSc1nc(N2CCOCC2)c2c(c1C#N)CC(C)(C)N(C)C2,-13.4,58.8*,73.0*,55.7*,-1.1,3.5,8.1,12.9
O=C(NCCOc1ccccc1F)C1CCC(=O)N(CCc2cccc(F)c2)C1 (centres undefined),x,4.2,-5.5,2.1,1.0,6.7,x,x
CC(C)=CCc1c(O)c(CC=C(C)C)c2c(c1O)-c1cc(O)c(O)cc1CC2,x,22.2,10.4,55.2*,-5.2,x,40.8*,75.8*
CCCC(=O)OCCNc1cc(SCc2ccco2)c2nonc2c1[N+](=O)[O-],-3.5,22.6,5.2,42.8*,-2.5,-6.9,7.2,11.3
O=C1C(Nc2cccc(O)c2)=C(N2CCCCC2)C(=O)c2ccccc21,-28.4,56.8*,70.6*,54.6*,-14.1,28.9,19.3,37.3
CCCn1c(/C=C/c2cc[n+](C)cc2)nc2ccccc21,x,67.1*,30.4,71.5*,0.6,7.9,52.5*,56.1*
C[C@H](CO)N1C[C@H](C)[C@@H](CN(C)S(=O)(=O)c2ccccc2F)Oc2ncc(Br)cc2C1=O,x,x,x,x,x,0.8,x,x
Cc1noc(C)c1NC(=O)N(C)C[C@H]1Oc2ccc(NC(=O)C3CC3)cc2C(=O)N([C@H](C)CO)C[C@@H]1C,x,x,8.1,x,x,-4.8,x,x
